Data reported in PubChem BioAssay (Tox21).
“And” between values parts separate entries of the source, which are not always exact repeats. Equal values may be shown once. Records with an inconclusive call do not appear. A number with no mark means an inactive call. The source made the active and inactive calls. The call rests on the fitted dose curve.

assay: qHTS assay to identify small molecule agonists of the AP-1 signaling pathway - cell viability counter screen (AID 1159525); settings: ME-180 (cervical carcinoma) AP-1-bla cells viability, ATP luminescence, 5 h; series mostly up to 76.8 µM; viability change, negative = cytotoxic: at the top concentration; further: nearly all actives have a fitted effect of over 55% in size
Summary of the method: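 Each titration point was normalised to DMSO and tetra n-octyl ammonium bromide controls. The read was Cell Titer Glo luminescence after 30 min at RT, following 5 h compound exposure of ME-180 AP-1-bla cells at 37 °C.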
Potency means the concentration at half of the fitted maximal effect.

**Q.** For CCCSP(=O)(OCC)SCCC, which “viability change, negative = cytotoxic” value is on record?
**A.** -2.69%

**Q.** For CCCCCCCCCCCCCCCCCCn1cc[n+](C)c1, which “viability change, negative = cytotoxic” value is on record?
**A.** -3.47%

**Q.** Which Potency does the source give for C[C@@H]1CC[C@@]2(OC1)O[C@H]1[C@@H](O)[C@H]3[C@@H]4CC[C@H]5C[C@@H](O[C@@H]6O[C@H](CO)[C@H](O[C@@H]7O[C@H](CO)[C@@H](O)[C@H](O[C@@H]8OC[C@@H](O)[C@H](O)[C@H]8O)[C@H]7O[C@@H]7O[C@H](CO)[C@@H](O)[C@H](O[C@@H]8O[C@H](CO)[C@@H](O)[C@H](O)[C@H]8O)[C@H]7O)[C@H](O)[C@H]6O)[C@H](O)C[C@]5(C)[C@H]4CC[C@]3(C)[C@H]1[C@@H]2C here?
**A.** 11.6 µM (active)

**Q.** For CC1(c2ccc(Oc3ccccc3)cc2)OC(=O)N(Nc2ccccc2)C1=O (centres undefined), which “viability change, negative = cytotoxic” value is on record?
**A.** -9.65%

**Q.** For COc1cc(C=O)cc2c1[C@H](COC(N)=O)[C@]1(OC(C)=O)ON2C[C@H]2[C@@H]1N2C(C)=O, which “viability change, negative = cytotoxic” value is on record?
**A.** -2.33%

**Q.** With CN(C)c1ccc(N=Nc2ccccc2)cc1 as the compound, how does the “viability change, negative = cytotoxic” value read?
**A.** 4.07%

**Q.** With O=[N+]([O-])c1ccc2ccc3cccc4ccc1c2c34 as the compound, how does the “viability change, negative = cytotoxic” value read?
**A.** -1.79%

**Q.** For Clc1ccc(C(c2ccc(Cl)cc2)C(Cl)(Cl)Cl)cc1, which Potency is on record?
**A.** 34.9 µM (active) and 38.9 µM (active)

**Q.** With CCc1nn(C)c(C(=O)NCc2ccc(C(C)(C)C)cc2)c1Cl as the compound, how does the Potency read?
**A.** 54.9 µM (active)

**Q.** Which Potency does the source give for CN(C)C(=S)S here?
**A.** 38.9 µM (active)

**Q.** Which “viability change, negative = cytotoxic” value does the source give for Oc1ccc(C(=C(Cl)Cl)c2ccc(O)cc2)cc1 here?
**A.** -14.9%

**Q.** With COP(=O)(OC)SCn1c(=O)oc2cc(Cl)cnc21 as the compound, how does the “viability change, negative = cytotoxic” value read?
**A.** 0.279%

**Q.** Which Potency does the source give for CC(C)C1CCC(Cc2ccc(Cl)cc2)C1(O)Cn1cncn1 (centres undefined) here?
**A.** 48.5 µM (active)

**Q.** Which Potency does the source give for N#CSCSC#N here?
**A.** 25.1 µM (active) and 21.7 µM (active)
